This passage reports binding signal results from publication PMC7862700, “An all-to-all approach to the identification of sequence-specific readers for epigenetic DNA modifications on cytosine”.

Test in all cases: DAPPL (digital affinity profiling via proximity ligation, sequencing); 10 mM Tris-HCl pH 7.5, 50 mM NaCl, 1 mM DTT, 4% glycerol, room temperature, 30 min; GST-TFs on glutathione beads, 16-mer random dsDNA library, 0.1% formaldehyde crosslink after washing; high values mean tight binding
One test addresses T1, FLI1 (Homo sapiens, UniProt Q01543 1-452).
T1 sequence: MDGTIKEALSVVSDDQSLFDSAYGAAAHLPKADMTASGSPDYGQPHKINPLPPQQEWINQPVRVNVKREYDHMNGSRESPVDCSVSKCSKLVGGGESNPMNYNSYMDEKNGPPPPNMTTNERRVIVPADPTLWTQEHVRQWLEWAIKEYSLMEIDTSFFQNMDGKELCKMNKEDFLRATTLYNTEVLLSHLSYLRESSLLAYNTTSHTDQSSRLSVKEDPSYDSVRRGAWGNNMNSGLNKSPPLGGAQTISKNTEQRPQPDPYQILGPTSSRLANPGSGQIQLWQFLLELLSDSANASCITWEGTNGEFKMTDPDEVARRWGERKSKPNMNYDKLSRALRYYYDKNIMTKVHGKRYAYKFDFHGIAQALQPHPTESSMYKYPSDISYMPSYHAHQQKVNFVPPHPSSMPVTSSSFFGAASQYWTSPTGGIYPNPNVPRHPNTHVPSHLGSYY
As to conditions: protein: recombinant; tags: N-terminal GST; dsDNA, one strand shown. The essentials:
(§1)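 In yeast, human transcription factors were expressed with a GST fusion, then pulled down on glutathione beads and given DNA barcodes. Pooled with a tag-only sample, they were exposed to 200 nmole of a 16-mer random double-stranded DNA library (Tris/NaCl/DTT/glycerol buffer, room temperature, 30 min), washed, crosslinked with 0.1% formaldehyde, proximity-ligated using BsaI/T4 ligase for 1 h at 37 °C, PCR-amplified and read on an Illumina NextSeq500. Each hexamer's frequency of reads for a factor, divided by the matching frequency for the tag-only sample, gives the binding signal.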

The next test concerns the target T2, ELK1 (Homo sapiens, UniProt P19419 1-428).
T2 sequence: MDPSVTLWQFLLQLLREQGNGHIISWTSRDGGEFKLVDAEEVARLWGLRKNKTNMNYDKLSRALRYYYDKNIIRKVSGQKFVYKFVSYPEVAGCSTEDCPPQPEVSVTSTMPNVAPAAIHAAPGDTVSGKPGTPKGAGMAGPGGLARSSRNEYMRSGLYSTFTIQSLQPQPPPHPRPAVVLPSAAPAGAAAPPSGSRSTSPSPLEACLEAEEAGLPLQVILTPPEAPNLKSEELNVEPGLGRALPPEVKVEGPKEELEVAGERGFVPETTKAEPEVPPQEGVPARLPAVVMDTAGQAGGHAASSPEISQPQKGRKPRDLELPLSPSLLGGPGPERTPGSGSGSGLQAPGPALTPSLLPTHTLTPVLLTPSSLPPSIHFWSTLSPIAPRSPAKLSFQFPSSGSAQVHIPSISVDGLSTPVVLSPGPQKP
As to conditions: protein: recombinant; tags: N-terminal GST; dsDNA, one strand shown. The essentials: as §1

For the next test, the target named is T3, GABPA (Homo sapiens, UniProt Q06546 1-454).
T3 sequence: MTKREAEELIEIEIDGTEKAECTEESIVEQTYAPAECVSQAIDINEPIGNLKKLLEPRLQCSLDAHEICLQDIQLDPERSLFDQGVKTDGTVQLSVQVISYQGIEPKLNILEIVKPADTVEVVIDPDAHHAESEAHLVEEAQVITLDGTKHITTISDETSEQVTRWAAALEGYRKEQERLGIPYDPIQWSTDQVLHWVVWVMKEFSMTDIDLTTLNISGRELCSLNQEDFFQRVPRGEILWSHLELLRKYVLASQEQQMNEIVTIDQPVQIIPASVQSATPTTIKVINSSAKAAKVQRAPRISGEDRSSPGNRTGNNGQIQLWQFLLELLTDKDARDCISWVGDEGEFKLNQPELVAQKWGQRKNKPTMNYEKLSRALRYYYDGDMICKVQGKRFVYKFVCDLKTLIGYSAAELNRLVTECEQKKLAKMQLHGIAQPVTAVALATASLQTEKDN
Conditions: protein: recombinant; tags: N-terminal GST; dsDNA, one strand shown. The method in brief:
as §1

For the next test, the target named is T4, ERG (Homo sapiens, UniProt P11308 1-479).
T4 sequence: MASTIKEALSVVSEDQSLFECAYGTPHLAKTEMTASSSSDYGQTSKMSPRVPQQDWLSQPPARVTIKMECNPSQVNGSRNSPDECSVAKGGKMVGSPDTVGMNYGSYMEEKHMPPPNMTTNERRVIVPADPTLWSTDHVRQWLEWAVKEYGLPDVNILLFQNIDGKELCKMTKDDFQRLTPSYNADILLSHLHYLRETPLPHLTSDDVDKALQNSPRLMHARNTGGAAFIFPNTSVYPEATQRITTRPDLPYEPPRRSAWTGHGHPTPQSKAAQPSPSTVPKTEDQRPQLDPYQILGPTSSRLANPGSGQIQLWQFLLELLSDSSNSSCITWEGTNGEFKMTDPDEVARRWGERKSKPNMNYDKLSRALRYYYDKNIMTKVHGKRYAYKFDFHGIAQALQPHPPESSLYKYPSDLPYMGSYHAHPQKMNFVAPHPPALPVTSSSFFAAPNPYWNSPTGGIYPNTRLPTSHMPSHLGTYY
As to conditions: protein: recombinant; tags: N-terminal GST; dsDNA, one strand shown. The method in brief:
as §1

A further test concerns the target ELF1 (Homo sapiens, UniProt P32519 1-619). Conditions: protein: recombinant; tags: N-terminal GST; dsDNA, one strand shown. The method in brief: as §1
The target of a further test is T5, EHF (Homo sapiens, UniProt Q9NZC4 1-300).
T5 sequence: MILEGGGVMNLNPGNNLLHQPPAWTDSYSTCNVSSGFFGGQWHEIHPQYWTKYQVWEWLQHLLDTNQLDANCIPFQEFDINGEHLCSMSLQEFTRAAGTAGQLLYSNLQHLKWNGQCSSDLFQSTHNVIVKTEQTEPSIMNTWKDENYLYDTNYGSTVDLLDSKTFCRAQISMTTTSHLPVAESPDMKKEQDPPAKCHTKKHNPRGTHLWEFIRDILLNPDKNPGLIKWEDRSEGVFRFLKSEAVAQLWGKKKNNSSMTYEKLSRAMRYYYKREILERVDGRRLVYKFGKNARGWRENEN
Conditions: protein: recombinant; tags: N-terminal GST; dsDNA, one strand shown. The method in brief:
as §1

The next test concerns the target SPI1 (Homo sapiens, UniProt P17947 1-270). As to conditions: protein: recombinant; tags: N-terminal GST; dsDNA, one strand shown. The essentials:
as §1

In the next test the target is SPIB (Homo sapiens, UniProt Q01892 1-262). Conditions: protein: recombinant; tags: N-terminal GST; dsDNA, one strand shown. The method in brief: as §1
In another test the target is T6, ELK3 (Homo sapiens, UniProt P41970 1-407).
T6 sequence: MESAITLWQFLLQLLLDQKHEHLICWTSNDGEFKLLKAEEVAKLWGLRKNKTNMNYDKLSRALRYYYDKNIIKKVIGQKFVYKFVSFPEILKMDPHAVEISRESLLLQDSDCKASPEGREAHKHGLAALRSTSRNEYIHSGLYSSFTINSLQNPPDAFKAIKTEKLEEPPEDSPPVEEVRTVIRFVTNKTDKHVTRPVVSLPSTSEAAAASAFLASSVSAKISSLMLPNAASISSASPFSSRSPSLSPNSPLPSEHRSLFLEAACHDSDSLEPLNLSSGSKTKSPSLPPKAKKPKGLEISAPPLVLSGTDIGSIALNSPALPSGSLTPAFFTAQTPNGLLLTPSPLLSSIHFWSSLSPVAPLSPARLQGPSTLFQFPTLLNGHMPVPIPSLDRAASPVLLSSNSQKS
Conditions: protein: recombinant; tags: N-terminal GST; dsDNA, one strand shown. The method in brief: as §1

In the next test the target is T7, FEV (Homo sapiens, UniProt Q99581 1-238).
T7 sequence: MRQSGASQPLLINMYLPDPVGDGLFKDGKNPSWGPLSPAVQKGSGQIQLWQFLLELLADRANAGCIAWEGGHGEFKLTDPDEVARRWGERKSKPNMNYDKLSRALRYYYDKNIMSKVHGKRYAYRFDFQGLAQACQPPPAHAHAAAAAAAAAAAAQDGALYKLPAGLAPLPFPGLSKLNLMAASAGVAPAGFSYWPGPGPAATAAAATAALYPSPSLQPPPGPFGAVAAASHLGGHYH
As to conditions: protein: recombinant; tags: N-terminal GST; dsDNA, one strand shown. The essentials: as §1

For a further test, the target named is ETV5 (Homo sapiens, UniProt P41161 1-510). As to conditions: protein: recombinant; tags: N-terminal GST; dsDNA, one strand shown. The essentials:
as §1

The next test concerns the target HSF1 (Homo sapiens, UniProt Q00613 1-529). As to conditions: protein: recombinant; tags: N-terminal GST; chain copies: 3; dsDNA, one strand shown. The method in brief: as §1
Another test addresses T8, SPIC (Homo sapiens, UniProt Q8N5J4 1-248).
T8 sequence: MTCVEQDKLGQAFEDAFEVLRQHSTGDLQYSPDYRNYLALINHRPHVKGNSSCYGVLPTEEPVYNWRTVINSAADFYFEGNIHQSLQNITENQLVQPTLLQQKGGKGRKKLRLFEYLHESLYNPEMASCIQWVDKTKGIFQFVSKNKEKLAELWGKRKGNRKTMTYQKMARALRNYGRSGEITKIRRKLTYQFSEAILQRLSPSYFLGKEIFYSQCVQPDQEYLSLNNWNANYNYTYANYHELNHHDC
As to conditions: protein: recombinant; tags: N-terminal GST; dsDNA, one strand shown. The method in brief:
as §1

The target of another test is ELF4 (Homo sapiens, UniProt Q99607 1-663). As to conditions: protein: recombinant; tags: N-terminal GST; dsDNA, one strand shown. The method in brief:
as §1

Another test concerns the target T9, ELK4 (Homo sapiens, UniProt P28324-2 1-405).
T9 sequence: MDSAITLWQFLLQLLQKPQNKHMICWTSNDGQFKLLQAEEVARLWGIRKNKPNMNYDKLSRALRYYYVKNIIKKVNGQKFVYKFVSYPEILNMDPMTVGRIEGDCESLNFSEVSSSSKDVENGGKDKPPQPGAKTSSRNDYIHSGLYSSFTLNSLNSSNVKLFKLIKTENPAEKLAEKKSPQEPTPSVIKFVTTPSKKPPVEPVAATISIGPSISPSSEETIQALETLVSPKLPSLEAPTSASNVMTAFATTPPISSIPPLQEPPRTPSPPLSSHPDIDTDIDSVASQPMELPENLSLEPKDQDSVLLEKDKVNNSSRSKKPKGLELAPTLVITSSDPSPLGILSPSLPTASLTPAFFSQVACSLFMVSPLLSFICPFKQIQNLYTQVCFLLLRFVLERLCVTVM
Conditions: protein: recombinant; tags: N-terminal GST; dsDNA, one strand shown. The method in brief: as §1

Another test concerns the target T10, ETV2 (Homo sapiens, UniProt O00321 1-342).
T10 sequence: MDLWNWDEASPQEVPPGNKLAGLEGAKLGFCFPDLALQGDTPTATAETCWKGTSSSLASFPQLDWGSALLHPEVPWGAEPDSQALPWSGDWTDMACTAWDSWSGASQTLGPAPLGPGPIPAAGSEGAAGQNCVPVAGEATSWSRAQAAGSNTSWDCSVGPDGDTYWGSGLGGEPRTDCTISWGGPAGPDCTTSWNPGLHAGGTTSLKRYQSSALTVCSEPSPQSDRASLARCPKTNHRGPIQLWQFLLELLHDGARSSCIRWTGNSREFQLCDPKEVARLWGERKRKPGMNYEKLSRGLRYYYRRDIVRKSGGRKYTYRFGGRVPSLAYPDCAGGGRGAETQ
Conditions: protein: recombinant; tags: N-terminal GST; dsDNA, one strand shown. The method in brief: as §1

Another test addresses T11, ELF3 (Homo sapiens, UniProt P78545 1-371).
T11 sequence: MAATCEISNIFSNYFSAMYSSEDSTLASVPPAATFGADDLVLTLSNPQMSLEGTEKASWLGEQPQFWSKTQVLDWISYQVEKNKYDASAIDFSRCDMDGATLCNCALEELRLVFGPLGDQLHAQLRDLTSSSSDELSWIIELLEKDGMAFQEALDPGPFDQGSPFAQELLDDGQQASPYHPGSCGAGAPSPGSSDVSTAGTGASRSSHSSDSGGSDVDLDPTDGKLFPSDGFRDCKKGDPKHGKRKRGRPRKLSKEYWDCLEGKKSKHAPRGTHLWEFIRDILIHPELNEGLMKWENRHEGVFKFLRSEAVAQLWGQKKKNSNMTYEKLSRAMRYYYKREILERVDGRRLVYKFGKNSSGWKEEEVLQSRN
Conditions: protein: recombinant; tags: N-terminal GST; dsDNA, one strand shown. The method in brief:
as §1

The next test deals with CRX (Homo sapiens, UniProt O43186 1-299). Conditions: protein: recombinant; tags: N-terminal GST; dsDNA, one strand shown. The method in brief: as §1
The target in another test is ETV1 (Homo sapiens, UniProt P50549 1-477). As to conditions: protein: recombinant; tags: N-terminal GST; dsDNA, one strand shown. The essentials: as §1
ETV1, sequence (P50549 whole entry): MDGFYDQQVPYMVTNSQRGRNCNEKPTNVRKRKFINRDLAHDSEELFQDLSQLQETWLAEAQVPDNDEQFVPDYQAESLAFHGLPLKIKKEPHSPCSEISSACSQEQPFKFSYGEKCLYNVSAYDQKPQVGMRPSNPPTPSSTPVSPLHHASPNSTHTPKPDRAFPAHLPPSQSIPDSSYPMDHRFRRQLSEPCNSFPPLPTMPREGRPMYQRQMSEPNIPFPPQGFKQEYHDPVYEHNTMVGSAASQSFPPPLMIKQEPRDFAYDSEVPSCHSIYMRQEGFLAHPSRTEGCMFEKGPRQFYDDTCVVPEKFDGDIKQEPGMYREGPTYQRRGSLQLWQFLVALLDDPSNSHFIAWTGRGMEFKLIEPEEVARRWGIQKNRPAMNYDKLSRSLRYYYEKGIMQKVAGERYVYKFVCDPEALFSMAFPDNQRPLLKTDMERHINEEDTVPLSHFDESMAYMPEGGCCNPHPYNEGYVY

ELF1, sequence (P32519 whole entry): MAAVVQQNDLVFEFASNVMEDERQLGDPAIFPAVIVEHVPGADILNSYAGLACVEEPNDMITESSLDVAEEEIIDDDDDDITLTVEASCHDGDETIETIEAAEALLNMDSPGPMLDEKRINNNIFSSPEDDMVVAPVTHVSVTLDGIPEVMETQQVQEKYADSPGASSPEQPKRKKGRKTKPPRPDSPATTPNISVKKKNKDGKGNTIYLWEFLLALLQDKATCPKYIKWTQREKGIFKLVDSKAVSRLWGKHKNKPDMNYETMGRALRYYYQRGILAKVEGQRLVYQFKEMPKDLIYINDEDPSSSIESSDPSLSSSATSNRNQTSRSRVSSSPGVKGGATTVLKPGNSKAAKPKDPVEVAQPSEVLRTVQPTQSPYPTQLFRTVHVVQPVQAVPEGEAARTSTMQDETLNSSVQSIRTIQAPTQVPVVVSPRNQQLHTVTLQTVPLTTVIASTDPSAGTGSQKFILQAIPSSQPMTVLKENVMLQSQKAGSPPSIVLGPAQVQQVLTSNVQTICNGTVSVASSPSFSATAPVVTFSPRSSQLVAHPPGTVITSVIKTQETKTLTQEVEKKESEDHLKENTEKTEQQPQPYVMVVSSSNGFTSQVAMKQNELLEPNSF
ETV5, sequence (P41161 whole entry): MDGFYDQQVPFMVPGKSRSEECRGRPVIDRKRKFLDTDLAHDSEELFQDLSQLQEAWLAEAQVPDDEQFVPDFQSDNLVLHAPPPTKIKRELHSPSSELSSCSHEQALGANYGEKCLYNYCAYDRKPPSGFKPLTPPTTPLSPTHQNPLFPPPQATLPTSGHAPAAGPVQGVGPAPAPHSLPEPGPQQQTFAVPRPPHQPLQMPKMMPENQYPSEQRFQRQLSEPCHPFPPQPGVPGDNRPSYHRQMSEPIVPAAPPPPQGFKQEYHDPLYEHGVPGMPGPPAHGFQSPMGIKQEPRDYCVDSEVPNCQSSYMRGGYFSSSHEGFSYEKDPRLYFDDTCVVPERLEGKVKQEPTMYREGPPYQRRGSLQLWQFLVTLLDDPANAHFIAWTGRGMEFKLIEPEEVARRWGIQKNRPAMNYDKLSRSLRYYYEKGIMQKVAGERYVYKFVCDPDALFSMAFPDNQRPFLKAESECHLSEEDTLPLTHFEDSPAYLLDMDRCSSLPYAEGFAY
HSF1, sequence (Q00613 whole entry): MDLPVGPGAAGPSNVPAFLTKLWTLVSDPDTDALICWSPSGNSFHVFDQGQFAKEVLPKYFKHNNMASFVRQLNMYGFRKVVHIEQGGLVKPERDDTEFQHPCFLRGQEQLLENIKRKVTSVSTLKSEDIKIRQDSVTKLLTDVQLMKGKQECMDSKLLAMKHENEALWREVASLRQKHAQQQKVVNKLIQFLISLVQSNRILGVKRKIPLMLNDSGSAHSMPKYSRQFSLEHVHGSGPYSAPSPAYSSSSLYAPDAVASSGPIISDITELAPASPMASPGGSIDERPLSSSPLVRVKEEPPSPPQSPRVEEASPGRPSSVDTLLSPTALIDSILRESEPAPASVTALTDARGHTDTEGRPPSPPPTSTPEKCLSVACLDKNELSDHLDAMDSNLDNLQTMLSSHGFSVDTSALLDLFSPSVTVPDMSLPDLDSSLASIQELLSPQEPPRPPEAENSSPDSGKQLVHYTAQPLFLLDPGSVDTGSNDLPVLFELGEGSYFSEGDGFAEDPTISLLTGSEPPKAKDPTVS
SPIB, sequence (Q01892 whole entry): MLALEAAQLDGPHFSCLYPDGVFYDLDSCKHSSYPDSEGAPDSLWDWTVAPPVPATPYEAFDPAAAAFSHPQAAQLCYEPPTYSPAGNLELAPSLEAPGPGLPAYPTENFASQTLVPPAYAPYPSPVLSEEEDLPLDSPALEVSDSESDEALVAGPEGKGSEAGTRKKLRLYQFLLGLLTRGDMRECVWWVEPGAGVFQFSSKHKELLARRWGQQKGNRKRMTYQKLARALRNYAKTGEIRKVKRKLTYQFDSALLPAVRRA
CRX, sequence (O43186 whole entry): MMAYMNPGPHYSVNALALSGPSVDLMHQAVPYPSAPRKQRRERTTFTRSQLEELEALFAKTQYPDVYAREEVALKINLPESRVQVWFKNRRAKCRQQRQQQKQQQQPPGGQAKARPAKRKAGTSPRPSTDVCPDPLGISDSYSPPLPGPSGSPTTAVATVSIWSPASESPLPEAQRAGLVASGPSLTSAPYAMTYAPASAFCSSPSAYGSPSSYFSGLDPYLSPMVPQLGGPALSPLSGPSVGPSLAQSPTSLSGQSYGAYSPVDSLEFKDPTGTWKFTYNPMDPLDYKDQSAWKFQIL
ELF4, sequence (Q99607 whole entry): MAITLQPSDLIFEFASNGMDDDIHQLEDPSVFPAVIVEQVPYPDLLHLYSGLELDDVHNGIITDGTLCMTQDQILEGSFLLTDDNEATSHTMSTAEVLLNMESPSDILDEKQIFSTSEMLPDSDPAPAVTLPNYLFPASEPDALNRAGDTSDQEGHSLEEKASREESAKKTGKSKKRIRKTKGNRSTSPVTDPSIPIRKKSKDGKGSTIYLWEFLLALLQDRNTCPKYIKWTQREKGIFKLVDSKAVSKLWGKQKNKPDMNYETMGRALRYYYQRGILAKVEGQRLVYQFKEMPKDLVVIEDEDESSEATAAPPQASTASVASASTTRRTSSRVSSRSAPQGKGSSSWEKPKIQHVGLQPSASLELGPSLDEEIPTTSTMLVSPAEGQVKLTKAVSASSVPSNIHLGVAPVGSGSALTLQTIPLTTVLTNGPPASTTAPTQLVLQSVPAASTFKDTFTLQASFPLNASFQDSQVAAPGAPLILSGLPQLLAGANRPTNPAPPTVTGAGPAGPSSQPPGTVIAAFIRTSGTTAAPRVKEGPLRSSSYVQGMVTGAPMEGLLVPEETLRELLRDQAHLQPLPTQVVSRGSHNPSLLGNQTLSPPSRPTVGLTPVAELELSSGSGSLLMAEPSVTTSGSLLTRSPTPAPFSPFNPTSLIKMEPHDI

With TACACA, the binding signal with FLI1 was 1.21 fold enrichment (6-mer frequency, TF over GST control); in the test with ELK1, 1.14 fold enrichment (6-mer frequency, TF over GST control); in the test with GABPA, 1.15 fold enrichment (6-mer frequency, TF over GST control); with ERG, 1.26 fold enrichment (6-mer frequency, TF over GST control); in the test with ELF1 it was 1.21 fold enrichment (6-mer frequency, TF over GST control); in the test with EHF it was 1.25 fold enrichment (6-mer frequency, TF over GST control). Also, the binding signal with SPI1 is 1.11 fold enrichment (6-mer frequency, TF over GST control); in the test with SPIB it was 1.23 fold enrichment (6-mer frequency, TF over GST control); in the test with ELK3 it was 1.18 fold enrichment (6-mer frequency, TF over GST control); with FEV, 1.21 fold enrichment (6-mer frequency, TF over GST control); in the test with ETV5, 1.2 fold enrichment (6-mer frequency, TF over GST control); with HSF1, 1.05 fold enrichment (6-mer frequency, TF over GST control). The binding signal in the test with SPIC is 1.35 fold enrichment (6-mer frequency, TF over GST control); with ELF4, 1.2 fold enrichment (6-mer frequency, TF over GST control); in the test with ELK4 it was 1.26 fold enrichment (6-mer frequency, TF over GST control); with ETV2, 1.12 fold enrichment (6-mer frequency, TF over GST control); with ELF3 it was 1.22 fold enrichment (6-mer frequency, TF over GST control); in the test with CRX it was 1.09 fold enrichment (6-mer frequency, TF over GST control). In the test with ETV1, the binding signal was 1.2 fold enrichment (6-mer frequency, TF over GST control).
